Test results taken from PubChem BioAssay AID504766 (The Scripps Research Institute Molecular Screening Center, 2011).
Out of some 340,000 compounds screened, about 3,400 (1%) were called active. The entries come from a sample that favours actives as a whole. Unmarked numbers belong to inactive results.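 The calls were made as follows: active = inhibition above the mean over all tested compounds plus 3 SD (cut at about 4.2% in these data); inactive = the rest.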

Target: Nuclear receptor subfamily 0 group B member 1 (Homo sapiens) (UniProt P51843)
Assay: relief of DAX1 transcriptional repression – cell-based, HEK293, Gal4-DAX1, luciferase luminescence, primary screen (AID 504766);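 also: 0% = DAX1-transfected cells with DMSO and 100% = empty-vector control cells with DMSO; inhibition shows as a rise in luminescence from relieved DAX1 repression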
Settings: HEK293 Gal4-DAX1 luciferase reporter, at 6.75 µM, hits give high values

Nuclear receptor subfamily 0 group B member 1 (Homo sapiens), sequence (P51843 207-470 limits assumed): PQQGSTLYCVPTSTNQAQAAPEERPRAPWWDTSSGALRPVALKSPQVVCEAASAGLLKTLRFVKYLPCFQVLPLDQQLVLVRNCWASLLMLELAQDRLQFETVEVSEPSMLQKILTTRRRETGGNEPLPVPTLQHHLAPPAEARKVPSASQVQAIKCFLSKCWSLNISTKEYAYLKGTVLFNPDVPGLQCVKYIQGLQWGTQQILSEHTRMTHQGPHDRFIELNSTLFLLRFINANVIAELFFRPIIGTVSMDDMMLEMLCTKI

In order of rising inhibition:
1. CCc1cc(-c2nnn(CCC3COCCO3)c2CC)ccc1-c1cn(Cc2ccc3ccccc3c2)nn1 (stereo not drawn)  -3.79%
2. Cc1ccc(C(=O)O/N=C(\N)c2ccccn2)cc1Cl  -3.11%
3. O=c1[nH]c2ccccc2n1C1CCN(CCOc2ccccc2)CC1  -1.06%
4. Cc1nc(-c2ccc(Cl)cc2)sc1C(=O)CBr  -0.83%
5. O=C(/C=C\c1ccc2c(c1)OCO2)NC1(C(=O)Nc2ccc3c(c2)OCCO3)CCCCC1  -0.83%
6. COc1ccc(-c2ccc(CN3C(CC(C)C)C(=O)N(Cc4cn(CC5CCCCC5)nn4)CCS3(=O)=O)cc2)cn1 (stereo not drawn)  -0.76%
7. O=C(O)C1CCCN1c1nc(Cl)ccc1[N+](=O)[O-] (stereo not drawn)  -0.69%
8. O=C1OCCC1=COCCCCOC=C1CCOC1=O  -0.66%
9. COc1cccc(NC(=O)CN(C)C(=O)c2cc(Cl)nc3ccccc23)c1  -0.56%
10. c1ccc(-c2ccc3c(c2)NC(C2Nc4cc(-c5ccccc5)ccc4O2)O3)cc1 (stereo not drawn)  -0.52%
11. Cc1ccc(/C(N)=N/OC(=O)COc2ccc(Cl)c(C)c2)cc1  -0.49%
12. O=C(COC(=O)c1ccc(O)cc1O)c1ccc2c(c1)OCCO2  -0.46%
13. COc1ccc(CN2C(=O)C(CC(=O)NCCN3CCOCC3)CC(C(=O)N(C(C)C)C(C)C)=C2C)cc1 (stereo not drawn)  -0.44%
14. CC(=O)OCC(COC(C)=O)OC(C)=O  -0.24%
15. C#CCN(C[C@H]1[C@H](OC(=O)NC2CCCC2)[C@H](OC(=O)NC2CCCC2)C[C@H]2C(=O)N(c3ccccc3)C(=O)[C@@H]12)S(=O)(=O)c1ccc(C)cc1  -0.02%
16. C[C@H]1CN([C@@H](C)CO)C(=O)CCCn2cc(nn2)CO[C@@H]1CN(C)S(=O)(=O)c1ccc(-c2ccccc2)cc1  0%
17. O=C(CCc1ccc(S(=O)(=O)N2CCOCC2)cc1)NN=C1CCCCCCC1  0%
18. C[C@@H]1CN([C@@H](C)CO)C(=O)c2cc(Br)cnc2O[C@H]1CN(C)Cc1ccc(-c2ccccc2)cc1  0%
19. O=C(CCCN1C(=O)C(c2ccccc2)Oc2cccnc21)Nc1ccccc1Br (stereo not drawn)  0.05%
20. COc1ccc(-c2nnc3ccc(SCc4ccccc4)nn23)cc1  0.1%
21. CC(=O)c1ccc(Oc2cc(C)nc(-n3nc(C)cc3C)n2)cc1  0.1%
22. Cc1ccc(S(=O)(=O)N2C[C@H]3n4c(=O)ccc(=O)n4C[C@H](OC(=O)NC4CCCC4)[C@@]3(O)C2)cc1  0.12%
23. Cc1ccc(S(=O)(=O)N2C[C@@H](C)[C@]3(C2)[C@H](O)[C@H](OC(=O)NCc2ccccc2)C[C@H]2C(=O)N(c4ccccc4)C(=O)[C@H]23)cc1  0.21%
24. CCc1c(N=O)c(-c2ccccc2)n(O)[n+]1[O-]  0.23%
25. Cn1c(CCN2CCN(c3ccccn3)CC2)nc2cc(NS(=O)(=O)c3ccc(F)cc3)ccc21  0.29%
26. C[C@@H]1CN([C@@H](C)CO)C(=O)CCCn2nncc2CO[C@@H]1CN(C)S(=O)(=O)c1ccc(-c2ccccc2)cc1  0.31%
27. CC(=NNC(N)=O)C1CC2CCC1CC2 (stereo not drawn)  0.34%
28. COc1ccc(C(C)(C)C)cc1NC(=O)CN(C)C1=NS(=O)(=O)c2ccccc21  0.35%
29. COc1ccc2c(c1)CCCO[C@]21O[C@H](CCO)C[C@H](O)[C@H]1O  0.36%
30. O=C(NCCOc1ccccc1)N1[C@H]2CC[C@@H]1C=C(c1ccc(F)cc1OCc1ccccc1)C2  0.36%
31. O=C(Nc1sc2c(c1C(=O)O)CCC2)c1ccccc1F  0.36%
32. CNS(=O)(=O)c1ccc2c(c1)[nH]c(=S)n2C  0.47%
33. CN1CCn2cnc(C(=O)NCC(=O)OC(C)(C)C)c2C1=O  0.48%
34. Cc1cccc(C)c1NC(=O)CNC(=O)c1ccc(N2CCOCC2)c([N+](=O)[O-])c1  0.52%
35. O=C(c1cc(S(=O)(=O)N2CCOCC2)ccc1Cl)N1CCOCC1  0.61%
36. CC1=C(C(=O)N2CCOCC2)CC(CC(=O)NCC2CCCCC2)C(=O)N1Cc1ccc(F)cc1 (stereo not drawn)  0.65%
37. Cc1cc(C)n(-c2ccc3nncn3n2)n1  0.66%
38. CCOC(=O)CSc1nccc(N(C)C)c1C#N  0.68%
39. CCCCCCNC(=O)O[C@H]1CN(C(=O)OC(C)C)N(C(=O)OC(C)C)[C@@H]2CN(S(=O)(=O)c3ccc(C)cc3)C[C@]12O  0.72%
40. C[C@H]1Cn2cnc(C(=O)N[C@@H](Cc3c[nH]c4ccccc34)C(=O)OC(C)(C)C)c2C(=O)N1  0.77%
41. COc1cc2c(=O)n(C)c3ccccc3c2cc1OC  0.78%
42. CCN(Cc1ccncc1)C(=S)Nc1ccccc1C  0.81%
43. C[C@H](CO)N1C[C@H](C)[C@@H](CN(C)C(=O)C2CCCCC2)OCc2cnnn2CCCC1=O  0.86%
44. Cc1cccc(C)c1OCC(=O)NC(Cc1c[nH]c2ccccc12)C(=O)O (stereo not drawn)  0.88%
45. CCCCN1C(=O)C(CC(=O)NC(c2ccccc2)c2ccccc2)CC(C(=O)N2CCOCC2)=C1C (stereo not drawn)  0.88%
46. C[C@H](CO)N1C[C@H](C)[C@@H](CN(C)S(=O)(=O)c2ccc(F)cc2)OCc2cnnn2CCCC1=O  0.91%
47. CCCCN1C(=O)C(CC(=O)NCc2cccs2)CC(C(=O)N2CCOCC2)=C1C (stereo not drawn)  1.03%
48. CC(=O)OC(C)C[N+](C)(C)C (stereo not drawn)  1.03%
49. C[C@@H]1CN([C@@H](C)CO)C(=O)CCCn2cc(nn2)CO[C@H]1CN(C)S(=O)(=O)c1ccc(-n2cccn2)cc1  1.04%
50. Cn1ncc([N+](=O)[O-])c1C(=O)Nc1cc(Cl)ccc1Cl  1.05%
51. C[C@H](CO)N1C[C@H](C)[C@@H](CN(C)C(=O)c2cccc(F)c2)Oc2cc(-c3cncnc3)ccc2S1(=O)=O  1.05%
52. COC(=O)N(C)C[C@@H]1OCc2cnnn2CCCC(=O)N([C@@H](C)CO)C[C@@H]1C  1.06%
53. COc1ccc(-c2ccc(CN3C(CC(C)C)C(=O)N(Cc4cn(CC5CCCCC5)nn4)CCS3(=O)=O)cc2)cc1 (stereo not drawn)  1.23%
54. COCCCN1C(=O)C(CC(=O)NCc2cccs2)CC(C(=O)N2CCOCC2)=C1C (stereo not drawn)  1.28%
55. Cc1cc2cc3n(c2nn1)N=C(Cl)CC3  1.28%
56. CCCOC(=O)c1[nH]c2c(c1C)C(=O)CC(c1cccs1)C2 (stereo not drawn)  1.32%
57. COc1ccc(C(CNC(=O)CSc2ccccc2)N2CCOCC2)cc1 (stereo not drawn)  1.43%
58. c1ccc(Cn2nnc3c(NCC4CC4)ncnc32)cc1  1.59%
59. O=C(Nc1ncccc1O)c1ccc(S(=O)(=O)N2CCCCCC2)cc1  1.6%
60. COCC(=O)N(C)C[C@H]1Oc2cc(Br)ccc2S(=O)(=O)N([C@H](C)CO)C[C@H]1C  1.77%
61. O=C(CN1CCCC1)Nc1sc2c(c1C(=O)Nc1ccccc1)CCCC2  1.85%
62. COc1cccc(CSc2nc3nc(C)cc(C)n3n2)c1  1.86%
63. Cn1c(=O)c([N+](=O)[O-])c(Oc2ccccc2)c2ccccc21  1.91%
64. CCc1nnc(NC(=O)c2ccco2)s1  1.93%
65. Cc1nonc1NC(=O)CSc1nc2ccccc2cc1C#N  2.09%
66. CCCCOC(=O)c1[nH]c(C)c(C(=O)OC)c1C  2.23%
67. N#CCSc1ccccc1NC(=O)CN1C(=O)NC(CCc2ccccc2)C1=O (stereo not drawn)  2.57%
68. Cc1cccc(S(=O)(=O)N(C)C[C@H]2OCc3cnnn3CCCC(=O)N([C@@H](C)CO)C[C@H]2C)c1  2.68%
69. Oc1ccc(-c2cccc(-c3ccc(O)cc3)c2)cc1  2.72%
70. O=C(Nc1ncccc1O)c1ccc(S(=O)(=O)N2CCCC2)cc1  2.95%
71. Cc1nc(-c2ccccc2)sc1C(=O)/C=C/N(C)C  3.31%
72. CC(=O)NC(Cc1c[nH]c2ccccc12)C(=O)NCCc1ccccc1 (stereo not drawn)  3.45%
73. CC1CCC2(CC1)NC(=O)N(CC(=O)NCc1ccco1)C2=O (stereo not drawn)  3.52%

With `CC(=O)NC(Cc1c[nH]c2ccccc12)C(=O)O` (stereo not drawn) the inhibition was 9.87% (active).
For `O=C(O)c1ccc(S(=O)(=O)N2CCOCC2)o1`, the inhibition was 6.4% (active).
In the case of `Cc1nc(-c2ccccc2)sc1C(=O)/C=C/c1ccccc1`, the inhibition is reported as 5.32% (active).
In the case of `O=C(Nc1ncccc1O)c1ccc(C(=O)c2ccccc2)cc1`, the inhibition is reported as 10.6% (active).
In the case of `COc1ccc2nc(SCc3ccccc3)nc(C)c2c1`, the inhibition is reported as 4.59% (active).
`O=C(/C=C/c1ccc2c(c1)OCCO2)c1ccc(O)cc1` was tested, and the inhibition was 16.4% (active).
`CCOc1ccc2cc(C#N)c(SCC(=O)OC)nc2c1` was tested, and the inhibition was 4.25% (active).
With `COC(=O)C1C(=O)c2c([nH]c(C(=O)OCCSC)c2C)CC1C` (stereo not drawn) the inhibition was 5.56% (active).
With `c1ccc(-c2c[nH]c(-c3ccccc3)c2)cc1` the inhibition was 4.28% (active).
With `Cc1cccc(Oc2c([N+](=O)[O-])c(=O)n(C)c3ccccc23)c1` the inhibition was 5.15% (active).
With `NC(=O)c1c(NC(=O)c2ccccc2)sc2c1CCCC2` the inhibition was 4.41% (active).
In the case of `C[C@@H]1CN([C@H](C)CO)C(=O)CCCn2nncc2CO[C@@H]1CN(C)C(=O)OCc1ccccc1`, the inhibition is reported as 4.4% (active).
In the case of `Cc1cccc(/C(N)=N/OC(=O)c2ccccc2Cl)c1`, the inhibition is reported as 4.97% (active).
For `CC(=O)OCCC(C)C`, the inhibition was 5.92% (active).
`Cc1cc(C)n(-c2nc(O)cc(=O)[nH]2)n1` was tested, and the inhibition was 4.76% (active).
